How the values were obtained:
Experiment in all cases: log2 ratio of Biotin-Ahx-Ub-VS probe labelling (fragment/DMSO); higher = less target engagement (more negative = stronger competition), active = hit call of the paper (q ≤ 0.05, log2 ratio ≤ -1)
Conditions in all cases: compound concentration: 200 uM; treatment time: 3 h
USP42 = molecular target: T1, USP42 (UniProt Q9H9J4)
T1 sequence (whole entry): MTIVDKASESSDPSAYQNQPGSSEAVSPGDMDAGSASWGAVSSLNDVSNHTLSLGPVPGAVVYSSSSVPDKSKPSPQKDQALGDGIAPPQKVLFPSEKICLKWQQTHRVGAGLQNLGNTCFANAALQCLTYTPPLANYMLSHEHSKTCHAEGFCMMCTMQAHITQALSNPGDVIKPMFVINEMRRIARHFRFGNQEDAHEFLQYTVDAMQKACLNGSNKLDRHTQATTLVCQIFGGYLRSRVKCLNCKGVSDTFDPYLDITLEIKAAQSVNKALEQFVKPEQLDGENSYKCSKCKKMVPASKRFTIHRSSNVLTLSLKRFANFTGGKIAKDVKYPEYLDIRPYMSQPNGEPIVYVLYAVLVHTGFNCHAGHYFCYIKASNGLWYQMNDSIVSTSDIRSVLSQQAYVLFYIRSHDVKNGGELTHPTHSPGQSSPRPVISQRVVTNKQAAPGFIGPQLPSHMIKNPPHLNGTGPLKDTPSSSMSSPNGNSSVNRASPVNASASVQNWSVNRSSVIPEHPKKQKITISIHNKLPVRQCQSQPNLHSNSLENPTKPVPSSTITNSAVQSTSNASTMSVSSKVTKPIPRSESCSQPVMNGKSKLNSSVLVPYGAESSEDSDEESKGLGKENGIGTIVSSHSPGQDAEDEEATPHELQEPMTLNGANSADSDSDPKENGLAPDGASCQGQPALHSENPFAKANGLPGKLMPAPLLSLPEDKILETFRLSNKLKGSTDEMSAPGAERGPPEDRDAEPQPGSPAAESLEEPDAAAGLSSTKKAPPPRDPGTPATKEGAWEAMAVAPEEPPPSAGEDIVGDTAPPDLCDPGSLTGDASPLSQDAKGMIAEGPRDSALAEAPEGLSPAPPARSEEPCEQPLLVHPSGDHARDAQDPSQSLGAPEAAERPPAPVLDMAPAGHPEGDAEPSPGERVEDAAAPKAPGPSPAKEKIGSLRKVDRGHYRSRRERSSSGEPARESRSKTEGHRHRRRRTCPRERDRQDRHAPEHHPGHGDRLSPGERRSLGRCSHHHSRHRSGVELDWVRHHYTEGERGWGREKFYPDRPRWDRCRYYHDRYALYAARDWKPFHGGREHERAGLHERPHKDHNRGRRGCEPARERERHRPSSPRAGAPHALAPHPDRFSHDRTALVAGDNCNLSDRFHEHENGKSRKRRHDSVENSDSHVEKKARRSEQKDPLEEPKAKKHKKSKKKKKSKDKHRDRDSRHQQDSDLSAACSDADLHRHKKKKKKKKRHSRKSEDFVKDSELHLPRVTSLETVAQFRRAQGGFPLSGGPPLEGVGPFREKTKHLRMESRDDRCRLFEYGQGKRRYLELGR
In short: (§1)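 The table lists average log2 ratios of fragment over vehicle, from an unpaired t-test on global-median-normalised Spectronaut label-free quantities. Proteins with ≥2 unique peptides were used. Samples were HEK293T lysate (495 µg) treated in triplicate with fragment at 200 µM or vehicle for 3 h, then with Biotin-Ahx-Ub-VS (0.5 µM final) for 1 h, with labelled DUBs NeutrAvidin-enriched and run by diaPASEF LC-MS/MS.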

USP46 = USP46 (UniProt P62068)
In short: as §1

USP47 = molecular target: T2, USP47 (UniProt Q96K76)
T2 sequence (whole entry): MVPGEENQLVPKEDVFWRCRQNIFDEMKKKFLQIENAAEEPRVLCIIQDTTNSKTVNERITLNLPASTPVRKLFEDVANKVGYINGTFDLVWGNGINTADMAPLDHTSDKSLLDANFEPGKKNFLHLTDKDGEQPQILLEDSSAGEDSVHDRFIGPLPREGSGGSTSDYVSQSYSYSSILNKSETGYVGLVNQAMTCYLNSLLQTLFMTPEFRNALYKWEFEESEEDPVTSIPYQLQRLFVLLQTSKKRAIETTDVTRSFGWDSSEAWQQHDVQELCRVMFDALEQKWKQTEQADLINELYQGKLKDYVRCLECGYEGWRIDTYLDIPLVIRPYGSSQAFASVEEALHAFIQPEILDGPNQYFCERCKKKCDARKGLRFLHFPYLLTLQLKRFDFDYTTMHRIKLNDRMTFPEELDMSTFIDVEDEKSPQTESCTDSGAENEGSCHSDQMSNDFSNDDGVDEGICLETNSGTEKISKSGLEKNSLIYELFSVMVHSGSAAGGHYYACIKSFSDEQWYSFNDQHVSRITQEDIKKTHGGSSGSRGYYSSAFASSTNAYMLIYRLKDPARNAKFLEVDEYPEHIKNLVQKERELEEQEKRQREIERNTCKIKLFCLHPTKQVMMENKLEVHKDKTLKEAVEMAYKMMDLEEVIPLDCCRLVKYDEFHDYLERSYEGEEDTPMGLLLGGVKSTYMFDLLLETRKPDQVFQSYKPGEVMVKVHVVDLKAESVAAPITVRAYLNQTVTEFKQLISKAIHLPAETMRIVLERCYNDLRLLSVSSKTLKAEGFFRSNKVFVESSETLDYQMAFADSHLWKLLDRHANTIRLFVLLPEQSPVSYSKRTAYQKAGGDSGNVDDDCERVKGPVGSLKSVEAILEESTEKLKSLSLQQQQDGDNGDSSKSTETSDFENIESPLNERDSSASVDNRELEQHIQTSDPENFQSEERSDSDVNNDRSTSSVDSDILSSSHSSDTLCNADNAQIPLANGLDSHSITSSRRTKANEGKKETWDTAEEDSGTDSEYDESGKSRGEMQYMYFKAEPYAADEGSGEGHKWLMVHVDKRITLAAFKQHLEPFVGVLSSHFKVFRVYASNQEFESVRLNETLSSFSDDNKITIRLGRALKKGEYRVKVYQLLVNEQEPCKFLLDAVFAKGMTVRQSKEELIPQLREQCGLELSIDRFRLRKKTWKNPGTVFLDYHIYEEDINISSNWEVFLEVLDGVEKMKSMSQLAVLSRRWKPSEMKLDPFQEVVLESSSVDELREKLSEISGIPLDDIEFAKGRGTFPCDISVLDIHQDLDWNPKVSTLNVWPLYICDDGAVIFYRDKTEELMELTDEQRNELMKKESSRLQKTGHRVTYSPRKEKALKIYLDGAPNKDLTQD
In short: as §1

USP48 = molecular target: T3, USP48 (UniProt Q86UV5)
T3 sequence (whole entry): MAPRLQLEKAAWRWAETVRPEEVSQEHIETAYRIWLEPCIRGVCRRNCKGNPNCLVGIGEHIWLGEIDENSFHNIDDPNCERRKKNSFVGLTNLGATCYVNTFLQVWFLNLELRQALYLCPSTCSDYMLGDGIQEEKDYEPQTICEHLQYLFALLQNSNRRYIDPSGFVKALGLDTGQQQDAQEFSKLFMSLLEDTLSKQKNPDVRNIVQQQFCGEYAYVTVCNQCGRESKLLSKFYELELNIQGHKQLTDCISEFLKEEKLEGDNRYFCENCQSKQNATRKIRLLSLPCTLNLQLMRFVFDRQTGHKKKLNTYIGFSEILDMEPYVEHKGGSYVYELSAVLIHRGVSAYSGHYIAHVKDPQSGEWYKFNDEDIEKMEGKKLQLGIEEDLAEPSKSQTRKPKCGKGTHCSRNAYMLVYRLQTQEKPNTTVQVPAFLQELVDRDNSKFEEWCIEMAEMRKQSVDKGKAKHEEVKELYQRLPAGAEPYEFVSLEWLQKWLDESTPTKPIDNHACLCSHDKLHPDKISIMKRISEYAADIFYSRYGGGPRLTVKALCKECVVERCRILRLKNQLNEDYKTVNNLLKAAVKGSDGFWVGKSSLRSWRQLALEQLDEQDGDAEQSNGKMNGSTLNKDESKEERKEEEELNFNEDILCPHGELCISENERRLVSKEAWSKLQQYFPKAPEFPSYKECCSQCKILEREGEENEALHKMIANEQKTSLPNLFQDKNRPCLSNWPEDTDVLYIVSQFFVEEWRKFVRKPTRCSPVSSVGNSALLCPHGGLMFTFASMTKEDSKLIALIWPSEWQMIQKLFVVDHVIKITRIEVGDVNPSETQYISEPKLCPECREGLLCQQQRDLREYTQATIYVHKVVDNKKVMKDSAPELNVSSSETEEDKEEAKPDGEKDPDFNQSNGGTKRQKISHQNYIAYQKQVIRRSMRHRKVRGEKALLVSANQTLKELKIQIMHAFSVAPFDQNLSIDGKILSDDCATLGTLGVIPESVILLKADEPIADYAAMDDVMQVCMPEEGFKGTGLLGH
In short: as §1

USP5 = molecular target: T4, USP5 (UniProt P45974)
T4 sequence (whole entry): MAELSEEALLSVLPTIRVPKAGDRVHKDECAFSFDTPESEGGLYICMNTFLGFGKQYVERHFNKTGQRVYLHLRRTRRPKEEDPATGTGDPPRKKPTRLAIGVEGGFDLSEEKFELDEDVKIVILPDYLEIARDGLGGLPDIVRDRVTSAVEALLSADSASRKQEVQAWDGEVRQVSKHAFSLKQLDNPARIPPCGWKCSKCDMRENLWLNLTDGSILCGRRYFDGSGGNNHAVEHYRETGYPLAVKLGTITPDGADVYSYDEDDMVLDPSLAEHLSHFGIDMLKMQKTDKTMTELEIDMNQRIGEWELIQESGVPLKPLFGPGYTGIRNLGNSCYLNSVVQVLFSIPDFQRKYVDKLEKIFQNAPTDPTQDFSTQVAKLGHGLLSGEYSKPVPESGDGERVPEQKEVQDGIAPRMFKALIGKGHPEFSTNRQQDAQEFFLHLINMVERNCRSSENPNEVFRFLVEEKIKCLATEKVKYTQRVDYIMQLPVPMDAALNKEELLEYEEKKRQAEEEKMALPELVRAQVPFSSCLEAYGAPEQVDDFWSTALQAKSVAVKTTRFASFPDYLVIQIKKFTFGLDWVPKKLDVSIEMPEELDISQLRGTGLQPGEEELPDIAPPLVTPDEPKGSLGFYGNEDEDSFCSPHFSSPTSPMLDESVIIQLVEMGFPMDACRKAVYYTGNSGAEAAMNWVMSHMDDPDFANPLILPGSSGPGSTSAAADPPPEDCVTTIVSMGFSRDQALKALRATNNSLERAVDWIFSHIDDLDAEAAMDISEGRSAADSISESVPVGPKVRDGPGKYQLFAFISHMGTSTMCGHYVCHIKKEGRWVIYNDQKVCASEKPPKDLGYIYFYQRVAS
In short: as §1

USP54 = USP54 (UniProt Q70EL1)
In short: as §1

USP7 = USP7 (UniProt Q93009)
In short: as §1

USP8 = molecular target: T5, USP8 (UniProt P40818)
T5 sequence (whole entry): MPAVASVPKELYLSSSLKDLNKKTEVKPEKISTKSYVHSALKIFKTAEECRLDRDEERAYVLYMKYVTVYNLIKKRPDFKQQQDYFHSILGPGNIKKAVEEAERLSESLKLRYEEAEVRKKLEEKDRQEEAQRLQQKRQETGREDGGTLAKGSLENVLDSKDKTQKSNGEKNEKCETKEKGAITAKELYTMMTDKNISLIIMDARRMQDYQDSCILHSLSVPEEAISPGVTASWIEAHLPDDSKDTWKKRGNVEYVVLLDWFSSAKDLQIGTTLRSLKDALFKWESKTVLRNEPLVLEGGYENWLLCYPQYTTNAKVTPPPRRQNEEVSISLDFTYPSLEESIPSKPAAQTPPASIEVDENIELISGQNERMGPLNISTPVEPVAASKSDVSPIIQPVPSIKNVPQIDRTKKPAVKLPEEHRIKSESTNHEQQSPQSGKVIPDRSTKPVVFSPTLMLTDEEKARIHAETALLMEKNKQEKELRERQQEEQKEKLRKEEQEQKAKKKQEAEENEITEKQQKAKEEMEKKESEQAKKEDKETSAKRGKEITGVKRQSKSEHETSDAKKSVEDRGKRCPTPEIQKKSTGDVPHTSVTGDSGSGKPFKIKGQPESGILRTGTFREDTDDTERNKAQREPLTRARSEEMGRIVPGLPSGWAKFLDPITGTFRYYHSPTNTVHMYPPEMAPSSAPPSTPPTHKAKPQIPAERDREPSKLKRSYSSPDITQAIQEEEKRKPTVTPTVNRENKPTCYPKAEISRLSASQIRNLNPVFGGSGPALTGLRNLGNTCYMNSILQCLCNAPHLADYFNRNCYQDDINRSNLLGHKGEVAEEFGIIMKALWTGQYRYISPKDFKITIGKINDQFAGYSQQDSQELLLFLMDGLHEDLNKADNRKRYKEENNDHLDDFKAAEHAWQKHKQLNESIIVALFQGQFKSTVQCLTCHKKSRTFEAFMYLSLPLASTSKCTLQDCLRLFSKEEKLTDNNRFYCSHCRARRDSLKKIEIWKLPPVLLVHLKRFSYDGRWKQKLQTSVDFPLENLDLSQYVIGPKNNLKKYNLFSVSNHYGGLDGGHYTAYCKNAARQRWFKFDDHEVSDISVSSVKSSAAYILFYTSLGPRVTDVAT
In short: as §1

USP9X = USP9X (UniProt Q93008)
In short: as §1

UniProt O00487 = molecular target: UniProt O00487
In short: as §1

Measured: log2 ratio of Biotin-Ahx-Ub-VS probe labelling

Sequence of USP9X (Q93008 whole entry): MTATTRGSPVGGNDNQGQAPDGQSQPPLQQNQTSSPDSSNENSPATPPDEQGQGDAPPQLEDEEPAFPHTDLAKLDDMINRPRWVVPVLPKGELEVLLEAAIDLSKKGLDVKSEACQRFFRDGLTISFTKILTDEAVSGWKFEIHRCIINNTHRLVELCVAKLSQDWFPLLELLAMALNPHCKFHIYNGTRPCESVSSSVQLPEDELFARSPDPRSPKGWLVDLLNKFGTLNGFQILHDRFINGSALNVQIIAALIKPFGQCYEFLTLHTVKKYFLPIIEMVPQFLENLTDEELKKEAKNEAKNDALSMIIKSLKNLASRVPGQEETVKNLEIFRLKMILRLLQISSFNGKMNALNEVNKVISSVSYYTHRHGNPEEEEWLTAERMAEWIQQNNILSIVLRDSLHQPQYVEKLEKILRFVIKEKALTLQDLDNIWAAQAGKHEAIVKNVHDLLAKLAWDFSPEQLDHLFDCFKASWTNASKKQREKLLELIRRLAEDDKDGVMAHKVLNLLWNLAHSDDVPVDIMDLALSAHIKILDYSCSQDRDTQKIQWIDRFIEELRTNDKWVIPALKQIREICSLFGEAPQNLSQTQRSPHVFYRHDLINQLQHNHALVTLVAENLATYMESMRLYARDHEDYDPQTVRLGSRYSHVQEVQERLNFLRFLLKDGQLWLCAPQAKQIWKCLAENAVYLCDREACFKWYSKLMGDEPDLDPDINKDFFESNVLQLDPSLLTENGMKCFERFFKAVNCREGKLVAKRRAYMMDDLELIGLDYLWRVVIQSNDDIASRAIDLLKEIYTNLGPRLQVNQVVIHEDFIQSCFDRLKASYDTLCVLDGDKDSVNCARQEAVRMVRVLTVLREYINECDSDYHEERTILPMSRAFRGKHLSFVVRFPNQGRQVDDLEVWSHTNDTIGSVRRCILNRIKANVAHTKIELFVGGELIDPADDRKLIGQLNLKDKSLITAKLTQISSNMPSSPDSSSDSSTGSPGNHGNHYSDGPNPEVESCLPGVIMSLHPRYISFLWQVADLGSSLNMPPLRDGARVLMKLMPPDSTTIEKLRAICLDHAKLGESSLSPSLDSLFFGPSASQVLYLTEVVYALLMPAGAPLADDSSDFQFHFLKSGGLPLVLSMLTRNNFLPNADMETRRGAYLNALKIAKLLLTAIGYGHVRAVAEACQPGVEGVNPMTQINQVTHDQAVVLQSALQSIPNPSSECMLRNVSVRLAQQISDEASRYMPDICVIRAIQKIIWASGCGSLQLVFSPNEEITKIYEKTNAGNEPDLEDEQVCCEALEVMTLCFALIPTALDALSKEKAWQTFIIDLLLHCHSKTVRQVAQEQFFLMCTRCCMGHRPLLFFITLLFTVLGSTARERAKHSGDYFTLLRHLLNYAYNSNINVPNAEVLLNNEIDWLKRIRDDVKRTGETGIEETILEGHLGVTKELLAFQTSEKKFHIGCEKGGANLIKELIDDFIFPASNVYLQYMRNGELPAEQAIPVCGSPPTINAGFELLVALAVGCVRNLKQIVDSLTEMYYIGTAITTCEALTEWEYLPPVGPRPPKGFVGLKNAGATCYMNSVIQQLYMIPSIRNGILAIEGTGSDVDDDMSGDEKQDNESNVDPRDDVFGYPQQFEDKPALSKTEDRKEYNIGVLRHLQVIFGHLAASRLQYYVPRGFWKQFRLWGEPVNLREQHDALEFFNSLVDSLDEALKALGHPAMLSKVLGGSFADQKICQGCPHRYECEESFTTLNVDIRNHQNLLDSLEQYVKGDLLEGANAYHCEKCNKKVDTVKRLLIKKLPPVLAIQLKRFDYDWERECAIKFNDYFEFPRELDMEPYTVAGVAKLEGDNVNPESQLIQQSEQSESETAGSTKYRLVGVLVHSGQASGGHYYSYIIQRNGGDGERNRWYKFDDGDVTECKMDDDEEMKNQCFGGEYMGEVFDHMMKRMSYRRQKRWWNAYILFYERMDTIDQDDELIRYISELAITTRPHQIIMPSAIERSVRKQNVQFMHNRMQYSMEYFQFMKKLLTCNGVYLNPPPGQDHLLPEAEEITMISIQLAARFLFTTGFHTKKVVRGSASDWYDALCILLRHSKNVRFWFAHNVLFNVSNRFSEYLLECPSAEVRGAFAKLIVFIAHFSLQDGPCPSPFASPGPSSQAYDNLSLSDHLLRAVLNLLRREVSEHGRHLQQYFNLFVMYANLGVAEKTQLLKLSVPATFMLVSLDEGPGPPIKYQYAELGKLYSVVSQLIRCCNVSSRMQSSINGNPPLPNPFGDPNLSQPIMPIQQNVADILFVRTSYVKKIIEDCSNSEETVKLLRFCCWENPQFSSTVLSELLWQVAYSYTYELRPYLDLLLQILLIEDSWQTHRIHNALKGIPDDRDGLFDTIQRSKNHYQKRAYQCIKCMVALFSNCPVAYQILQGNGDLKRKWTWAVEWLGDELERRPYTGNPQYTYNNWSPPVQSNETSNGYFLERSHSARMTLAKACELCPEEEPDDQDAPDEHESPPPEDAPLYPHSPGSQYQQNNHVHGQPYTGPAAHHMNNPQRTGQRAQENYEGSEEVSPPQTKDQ
Sequence of USP54 (Q70EL1 whole entry): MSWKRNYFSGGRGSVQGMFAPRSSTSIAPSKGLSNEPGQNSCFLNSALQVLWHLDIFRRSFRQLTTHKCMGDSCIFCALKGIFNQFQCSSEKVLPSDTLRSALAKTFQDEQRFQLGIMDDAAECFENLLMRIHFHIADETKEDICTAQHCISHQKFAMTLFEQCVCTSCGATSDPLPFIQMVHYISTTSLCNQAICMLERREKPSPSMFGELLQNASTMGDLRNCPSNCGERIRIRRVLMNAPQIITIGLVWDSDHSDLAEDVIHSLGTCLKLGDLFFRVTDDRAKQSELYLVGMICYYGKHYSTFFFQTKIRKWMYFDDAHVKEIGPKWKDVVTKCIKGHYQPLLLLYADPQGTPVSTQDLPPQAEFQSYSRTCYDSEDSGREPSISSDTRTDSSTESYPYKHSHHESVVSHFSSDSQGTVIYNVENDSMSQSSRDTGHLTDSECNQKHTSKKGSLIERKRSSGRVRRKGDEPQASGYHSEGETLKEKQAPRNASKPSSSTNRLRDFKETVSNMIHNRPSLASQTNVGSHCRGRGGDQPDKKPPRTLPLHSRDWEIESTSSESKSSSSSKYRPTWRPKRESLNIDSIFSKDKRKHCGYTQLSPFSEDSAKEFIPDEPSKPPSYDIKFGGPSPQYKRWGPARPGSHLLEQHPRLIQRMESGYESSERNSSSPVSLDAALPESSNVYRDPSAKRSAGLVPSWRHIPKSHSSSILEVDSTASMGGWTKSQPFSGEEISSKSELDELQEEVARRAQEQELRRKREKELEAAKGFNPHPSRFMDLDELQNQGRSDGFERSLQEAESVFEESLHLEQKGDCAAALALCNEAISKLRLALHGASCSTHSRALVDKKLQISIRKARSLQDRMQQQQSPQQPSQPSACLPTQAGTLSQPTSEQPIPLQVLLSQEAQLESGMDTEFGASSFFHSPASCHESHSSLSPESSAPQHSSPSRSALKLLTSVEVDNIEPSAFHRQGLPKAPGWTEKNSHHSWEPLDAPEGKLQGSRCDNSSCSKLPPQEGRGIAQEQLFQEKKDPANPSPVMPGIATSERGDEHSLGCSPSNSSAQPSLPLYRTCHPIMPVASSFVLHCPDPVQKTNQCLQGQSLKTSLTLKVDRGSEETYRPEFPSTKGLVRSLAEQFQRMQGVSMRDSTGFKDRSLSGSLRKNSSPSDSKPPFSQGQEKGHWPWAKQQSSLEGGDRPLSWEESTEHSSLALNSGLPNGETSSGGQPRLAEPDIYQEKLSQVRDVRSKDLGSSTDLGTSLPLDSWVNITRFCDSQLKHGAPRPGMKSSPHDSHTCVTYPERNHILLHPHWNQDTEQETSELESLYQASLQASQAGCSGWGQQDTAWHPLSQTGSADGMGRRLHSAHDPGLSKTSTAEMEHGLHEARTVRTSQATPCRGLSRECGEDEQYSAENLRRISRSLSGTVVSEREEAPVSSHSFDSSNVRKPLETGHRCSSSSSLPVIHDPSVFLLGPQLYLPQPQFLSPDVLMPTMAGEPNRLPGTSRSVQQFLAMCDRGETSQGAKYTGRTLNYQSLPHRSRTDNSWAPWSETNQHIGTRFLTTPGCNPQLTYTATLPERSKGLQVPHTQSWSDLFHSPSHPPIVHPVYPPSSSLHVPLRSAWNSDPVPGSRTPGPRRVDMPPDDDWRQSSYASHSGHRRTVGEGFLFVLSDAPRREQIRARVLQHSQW
Sequence of UniProt O00487 (O00487 whole entry): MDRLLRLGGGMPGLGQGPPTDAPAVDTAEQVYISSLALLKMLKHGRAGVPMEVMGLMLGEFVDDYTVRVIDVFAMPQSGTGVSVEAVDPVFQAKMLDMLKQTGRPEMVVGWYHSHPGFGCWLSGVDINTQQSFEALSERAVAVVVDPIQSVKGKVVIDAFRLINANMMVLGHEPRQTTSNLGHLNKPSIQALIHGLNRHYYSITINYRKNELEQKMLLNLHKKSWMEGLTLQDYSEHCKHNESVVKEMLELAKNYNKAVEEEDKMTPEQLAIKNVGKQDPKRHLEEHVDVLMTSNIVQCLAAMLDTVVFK
Sequence of USP46 (P62068 whole entry): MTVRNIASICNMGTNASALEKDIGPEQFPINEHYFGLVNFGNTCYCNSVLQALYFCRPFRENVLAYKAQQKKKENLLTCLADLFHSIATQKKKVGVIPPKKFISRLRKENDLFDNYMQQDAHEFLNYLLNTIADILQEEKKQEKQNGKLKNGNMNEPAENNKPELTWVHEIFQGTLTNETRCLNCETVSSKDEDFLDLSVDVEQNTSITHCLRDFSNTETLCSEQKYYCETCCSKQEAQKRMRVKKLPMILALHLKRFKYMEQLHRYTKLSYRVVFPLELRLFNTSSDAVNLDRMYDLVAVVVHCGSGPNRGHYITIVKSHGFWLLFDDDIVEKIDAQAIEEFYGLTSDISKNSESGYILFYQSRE

NC(=O)C1CCCN(C(=O)CCl)C1 (stereo not given)
inactive: USP42 -0.105 | USP46 0.15 | USP47 -0.831 | USP48 -0.259 | USP5 -0.0828 | USP54 0.785 | USP7 -0.0546 | USP8 -0.122 | USP9X -0.029 | UniProt O00487 -0.0923

From the supplement of paper PMC11732987, “Enantioselective OTUD7B fragment discovery through chemoproteomics screening and high-throughput optimisation” (Communications Chemistry, 2025)
